Records with an inconclusive call do not appear. Where a call stands in place of a potency, no number is given. Calls of active or inactive are those of the source. The call rests on the fitted dose curve; in most records, active means well fitted curve in the direction sought with a large enough effect; inconclusive means small, poorly fitted or top-dose-only effect, or another doubt; inactive means no such curve, though single readings can be large; an effect the other way counts as inactive or inconclusive.

A short description of assay [1]: Primary qHTS for inhibitors of La Crosse Virus (LACV) - induced cell death in SH-SY5Y cells (AID 1508616).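 Further: top concentration of the series differs between compounds; higher means more rescue of cells from virus-induced death.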 Put shortly: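 Screening measures cell viability in LACV-infected SH-SY5Y cultures. Compound was added before virus (0.01 MOI), and ATP was detected by luminescence 6 days later.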
(In general: qHTS replaces the single test concentration by a dilution series.)

Assay [2] deals with Calcium and integrin-binding protein 1 (Homo sapiens) (UniProt Q99828). The assay is described as follows: Primary qHTS for Identification of Calcium Integrin Binding Protein 1 (CIB1) Competitor (AID 1508620).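 Further: GST tagged CIB1 binding a fluorescein labelled alphaIIb integrin peptide tracer; top concentration of the series differs between compounds.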 In a few lines: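 Fluorescence polarization competition: CIB1-GST (1 uM final) preincubated with compound 15 min at room temperature, then FITC-labeled alphaIIb peptide (100 nM final) added for another 15 min. Polarization read at Ex 480/Em 540.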

In assay [3] the target is Protein phosphatase 1D (Homo sapiens) (UniProt O15297). Briefly: Rhodamine-PBP qHTS Assay for Modulators of WT P53-Induced Phosphatase 1 (WIP1) (AID 1347425). In a few lines: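 Steps: enzyme with Rh-PBP sensor and compounds, room-temperature incubation of 1 hr, baseline read, addition of VEPPL-pS-QETFS (10 uM final), kinetic fluorescence reads at 525/598 nm. Activity equals final minus baseline signal.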

The nature of assay [4]: Counterscreen qHTS for small molecule stabilizers of the endoplasmic reticulum resident proteome: GLuc-NoTag assay (AID 1508627). Further: series mostly up to about 76 µM. In a few lines: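 Secreted GLuc lacking the SERCaMP modification is measured in SH-SY5Y cells exposed to compound for 19 h and then to thapsigargin (100 nM, 4 h) to deplete ER calcium; hits retested at 11 concentrations, up to 76.6 uM.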

Sequence of Calcium and integrin-binding protein 1 (Homo sapiens) (Q99828 whole entry, looked up): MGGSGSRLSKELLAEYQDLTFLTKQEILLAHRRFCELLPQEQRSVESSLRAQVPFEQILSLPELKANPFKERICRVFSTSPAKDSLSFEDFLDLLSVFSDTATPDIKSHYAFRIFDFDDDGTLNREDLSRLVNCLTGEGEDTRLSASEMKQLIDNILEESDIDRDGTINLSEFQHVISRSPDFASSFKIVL
Sequence of Protein phosphatase 1D (Homo sapiens) (O15297 whole entry, looked up): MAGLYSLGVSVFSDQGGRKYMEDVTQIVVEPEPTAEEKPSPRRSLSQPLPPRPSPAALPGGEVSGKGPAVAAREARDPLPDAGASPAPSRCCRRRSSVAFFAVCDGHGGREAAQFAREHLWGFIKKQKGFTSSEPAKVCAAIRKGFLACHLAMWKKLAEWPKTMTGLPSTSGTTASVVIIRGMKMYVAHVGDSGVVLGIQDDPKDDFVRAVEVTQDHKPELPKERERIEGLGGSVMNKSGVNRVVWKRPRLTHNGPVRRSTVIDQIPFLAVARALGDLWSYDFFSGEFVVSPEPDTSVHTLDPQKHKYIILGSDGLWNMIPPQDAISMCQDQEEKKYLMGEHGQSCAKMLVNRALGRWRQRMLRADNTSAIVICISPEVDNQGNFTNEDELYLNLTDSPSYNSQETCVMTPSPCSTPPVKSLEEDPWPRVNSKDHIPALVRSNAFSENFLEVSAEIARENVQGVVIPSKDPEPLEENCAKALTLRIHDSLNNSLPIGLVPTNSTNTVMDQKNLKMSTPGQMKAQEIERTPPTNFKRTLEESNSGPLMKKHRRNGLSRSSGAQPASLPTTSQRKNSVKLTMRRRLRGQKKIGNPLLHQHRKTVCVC

Regarding `CCCc1ncc(C(=O)O)s1`, in assay [1], the outcome was inactive. The Potency result in assay [2] was “inactive”.
Consider `COc1ccc(OC(=O)N(CC(=O)O)Cc2ccc(OCCc3nc(-c4ccccc4)oc3C)cc2)cc1`, for which the call in assay [1] was inactive. For the same molecule, the Potency entry in assay [2] is “inactive”.
Take `Cc1onc(-c2c(Cl)cccc2Cl)c1C(=O)Cl`: in assay [3], the molecule was classed as inactive. For the same molecule, the Potency entry in assay [2] is “inactive”.
With `COC(=O)[C@H]1[C@H]2C[C@@H]3c4[nH]c5cc(OC)ccc5c4CCN3C[C@H]2C[C@@H](OC(=O)/C=C/c2ccc(O)c(OC)c2)[C@@H]1OC`, the outcome in assay [3] and in assay [1] was inactive. In addition, the Potency result in assay [2] is “inactive”.
Regarding `Cc1cc(O)c2c(O)c3c(O)cccc3cc2c1`, in assay [1], the outcome was inactive. Moreover, in assay [2], the Potency entry is “inactive”.
As for `O=C1NC(c2ccccc2)(c2ccccc2)C(=O)N1COP(=O)(O)O`, the molecule was classed as inactive in assay [3] and in assay [1]. Further, the Potency entry in assay [2] is “inactive”.
As for `CCC(=O)O[C@H]1[C@H](O[C@@H]2[C@@H](C)[C@H](O[C@H]3C[C@@](C)(OC)[C@@H](O)[C@H](C)O3)[C@@H](C)C(=O)O[C@H](CC)[C@@](C)(O)[C@H](O)[C@@H](C)C(=O)[C@H](C)C[C@@]2(C)O)O[C@H](C)C[C@@H]1N(C)C`, the molecule was classed as inactive in assay [3] and in assay [1]. For the same molecule, the Potency entry in assay [2] and in assay [4] was “inactive” in each case.
Take `Oc1ccc(CCNCCCCCCNCCc2ccccc2)cc1O`: in assay [3], the outcome was inactive. Further, the Potency entry in assay [2] is “inactive”.

The record behind these values is PubChem BioAssay (NCATS).
